Screening results as filed in PubChem BioAssay.
L major viab: reduces viability of Leishmania major promastigotes; inhibition, % at 10 µM; actives 9% (n = 200,000); resazurin fluorescence viability; AID 1063; in the data active means inhibition above about 50%;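 further: promastigotes grown with compound for 44 hours at 28 °C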
WT yeast gro inh: growth inhibition of WT yeast, mitochondrial fusion screen; mitochondrial fusion phenotypic screen, WT strain; inhibition, % at 10 µM; actives 2.1% (n = 190,000); AID 1362; in the data active means inhibition above about 58%; tested in S. cerevisiae
Arbovirus inh: antivirals against arbovirus infection. arbovirus infection cell-based antiviral screen. actives 0.37% (n = 200,000). AID 1251. inhibition, % at 10 µM; in the data active means inhibition above about 30%
CHOP inhibitor: inhibitors of CHOP induction in ER stress response. CHO-K1 CHOP-promoter luciferase, tunicamycin-induced, 15-18 h. inhibition, % at 10 µM. actives 3.8% (n = 220,000);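 active means compounds that reduced the stress-induced luciferase reporter signal by more than about 70% of percent inhibition, limit read from the data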
Lmaj promast 1uM: inhibitors of Leishmania major promastigote growth, repeat at 1 uM. AID 1258. shares compounds with L major viab. actives 13% (n = 1,100). L. major promastigote growth, resazurin fluorescence, 48 h. inhibition, % at 1 µM;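 active means inhibition above about 50% in both repeat tests, limit read from the data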
CHOP confirm: confirmation of CHOP induction inhibitors; actives 45% (n = 2,100); CHO-CHOP promoter luciferase reporter, tunicamycin-induced, luminescence; AID 504437; shares compounds with CHOP inhibitor; inhibition, % at 10 µM;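 active means mean of three repeat readings of reporter signal inhibition above a set limit, cut at about 70% in these data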
Numbers stand for hits; - = inactive; . = not tested or not shown. Most compounds without a hit are left out; they make up all but 12% or so of the library.

SMILES	L major viab	WT yeast gro inh	Arbovirus inh	CHOP inhibitor	CHOP confirm	others
c1ccc(CCC2CCCCN2Cc2nc(-c3ccc4c(c3)OCO4)no2)nc1 (centres undefined)	-	-	-	-	.
COCCCN1C(=O)/C(=C\c2cccs2)C(C(=O)OC)=C1C	-	-	-	-	.
COc1ccccc1/C=C\C=N\n1c(C2CCCCC2)n[nH]c1=S	-	70	-	108	-
O=C(O)CC1(CC(=O)NCc2ccncc2)CCCCC1	.	.	.	-	.
C(=C1/CCCC2=C1Nc1ncnn1C2c1ccccc1)/c1ccccc1 (centres undefined)	100	-	-	112	-
Cc1ccc(N2C(=O)CCC2(C(N)=O)c2ccccc2)cc1 (centres undefined)	-	-	-	-	.
CCc1ccc(-c2cc(C(=O)Nc3c(C)n(C)n(-c4ccccc4)c3=O)c3ccccc3n2)s1	-	-	-	-	.
Fc1ccc(Sc2nc(-c3ccccc3)nnc2C(F)(F)F)cc1	-	-	-	112	-
O=C(Nc1cnn(Cc2ccc(F)cc2)c1)c1cnccn1	-	-	-	-	.
CCOC(=O)c1ccc2c(c1)nc(SC/C(O)=C(\C#N)c1nc3ccccc3[nH]1)n2CC	-	-	-	98.8	-
CC(NC(=O)c1cn(C(C)c2ccccc2F)nn1)c1ccncc1 (centres undefined)	-	-	-	-	.
CCCCOP(=O)(OCCCC)C1(NS(=O)(=O)c2ccccc2)C=CC(=O)c2ccccc21 (centres undefined)	100	-	-	96	-
CC(=O)Nc1ccc(SCC(=O)Nc2cc(C)on2)cc1	-	-	-	-	.
COc1ccc(/C=C2\SC(=S)N(CCCC(=O)Nc3ccc(O)cc3)C2=O)cc1	.	.	.	99	112
Fc1cc(F)c2nc(Nc3nc4cc5c(cc4s3)OCO5)sc2c1	-	-	-	109	84
Cc1nn(-c2ccccc2)c(C)c1/C=N/n1c(-c2ccc(Cl)cc2)n[nH]c1=S	-	-	-	103.0	-
CC(=O)Oc1ccc(N2C(=O)C3C(C2=O)C2(C)C=CC3(C)O2)cc1 (centres undefined)	.	-	-	.	.
Cc1cc2cc(CNC(=O)Nc3cccc(Cl)c3)ccc2n1C	-	-	-	-	.
Cc1cccc(NC(=O)NCc2ccc3c(c2)cc(C)n3C)c1	-	-	-	105.6	-
CCCNC(=O)C1CCN(S(=O)(=O)c2cccc3nonc23)CC1	-	-	-	-	.
CCc1ccc(/C=C2\SC(=S)N(CCCC(=O)Nc3ccccn3)C2=O)cc1	-	-	-	102	126
O=C(CCl)c1ccc(Cc2ncc(C(F)(F)F)cc2Cl)s1	-	-	-	104	-
O=C(Nc1ccc([N+](=O)[O-])cc1)Nc1ccc(OC(F)F)c(Cl)c1	99	84	-	106	125
Cc1ccc(S(=O)(=O)CC#CCOC(=O)c2ccc([N+](=O)[O-])cc2)cc1	100	-	-	107	108
CCc1c(C)nc(SCC(N)=O)c(C#N)c1C	-	.	-	-	.
SMILES	L major viab	WT yeast gro inh	Arbovirus inh	CHOP inhibitor	CHOP confirm	others
COc1cccc(-c2nc(-c3ccccn3)no2)c1OC	-	-	-	-	.
CCOc1cc(S(=O)(=O)Nc2ccc(Cl)cn2)ccc1Cl	-	-	-	-	.
COc1ccc(N2CC(O)=C(c3nc(-c4ccccc4)cs3)C2=N)cc1	.	.	.	-	.
Cc1sc2ncnc(N3CCCCC3C)c2c1C (centres undefined)	-	-	-	98.7	70.3
COc1ccc(/C=C/C(=O)NCC(=O)N/N=C(/CCC(=O)O)c2ccccc2)cc1	.	.	.	-	.
CCOC(=O)c1ccc(N2N=C(C)/C(=C/C=C/c3ccco3)C2=O)cc1	-	-	-	-	.
Cc1ccc(-n2c(SCc3ccc(C(=O)O)cc3)nnc2-c2ccncc2)cc1	.	.	.	-	.
CCOc1ccc(C2C=C(c3ccc(C)cc3)Nc3nnnn32)cc1 (centres undefined)	-	-	-	107	77
CN1CCN(c2ccc(-c3ccc4ccccc4n3)cc2)CC1	92	73	-	102	120
CCCCc1ccc(NC(=S)Nc2ccc(Cl)c(S(=O)(=O)N(C)C)c2)cc1	87	77	-	105	83
Cc1nn(-c2ccccc2)c(Cl)c1C1C(C#N)=C(N)Oc2n[nH]c(C)c21 (centres undefined)	-	-	-	-	.
NC(=O)[C@@H]1CCCNc2c(I)cc([N+](=O)[O-])cc2C(=O)N[C@@H](CO)C(=O)NCC(=O)N1	-	-	-	-	.
O=C(CCCOc1ccc(Cl)cc1Cl)N/N=C\C1CCCCC1	-	-	-	105	83
COc1ccc(C2=C/C(=C/c3cccnc3)C(=O)O2)cc1OC	-	-	-	105	-
CC(=C\C(=O)O)/C(=C\c1cccc2ccccc12)C(=O)O	.	.	.	-	.
O=[N+]([O-])c1ccc(-c2n(-c3ccccn3)c3ccccc3[n+]2-c2ccccn2)cc1	.	.	.	-	.
COc1ccc2nc3sc(C(=O)NCc4cccs4)c(N)c3cc2c1	-	-	-	102	-
COC(=O)c1c(NC(=S)Nc2ccc(F)cc2[N+](=O)[O-])sc2c1CCCCC2	-	-	-	-	.
CC1=CSC2=NC(=O)/C(=C/c3cccc(OC(=O)c4ccco4)c3)C(=N)N12	-	-	-	-	.
Cc1nn(-c2ccccc2)c(/N=C/c2ccc(O)cc2)c1-c1ccccc1	52	-	-	104	-
CC(C)c1ccc(-c2cc(C(=O)N3N=C(C(F)F)CC3(O)C(F)F)c3ccccc3n2)cc1 (centres undefined)	93	87	-	99	105
C=C(C)COc1ccc(-c2n[nH]c(C)c2-c2ccc(OC)cc2)c(O)c1	-	-	-	107.5	-
CCCc1ccc(O)c(N=Cc2cc(Br)cc(OCC)c2O)c1	-	-	-	97	110
COc1ccccc1NC(=S)c1ccccc1	-	-	-	-	.
O=C(NCCSc1ccccc1)c1ccc(CN2CCOCC2)cc1	.	.	.	-	.
SMILES	L major viab	WT yeast gro inh	Arbovirus inh	CHOP inhibitor	CHOP confirm	others
c1ccc(Cn2nnc3c(N4CCCCCC4)ncnc32)cc1	-	-	-	-	.
CC1(C)CC2(CCCN(C(=S)Nc3ccccc3)C2)CCO1 (centres undefined)	.	.	.	-	.
C#CCn1c(=NC(=O)c2sc3ccccc3c2Cl)sc2cc(S(N)(=O)=O)ccc21	-	-	-	-	.
C=COC(=O)c1sc2nc(C)cc(C)c2c1N	.	.	.	-	.
OC(CNCCc1ccc(C(F)(F)F)cc1)COc1cccc2ccccc12 (centres undefined)	97	-	-	108	134
O=C(Cc1sc(Nc2ccccc2)nc1-c1ccccc1)NCc1ccccc1	-	-	-	-	.
CCC(NC(=O)Nc1nnc(C(F)(F)F)s1)(C(F)(F)F)C(F)(F)F	101	-	-	103	115	Lmaj promast 1uM=-
CC1CN(S(=O)(=O)c2cccc(C(=O)OC/C(O)=C(\C#N)c3nc4ccccc4[nH]3)c2)CC(C)O1 (centres undefined)	-	-	-	105.8	-
Cc1c2cnn(-c3ccccc3)c(=O)c2c(C)n1CCCC(=O)N1CCN(c2ncccn2)CC1	-	-	-	-	.
Nc1nc(-c2ccc(Br)s2)c(Br)s1	-	-	-	98	-
